# Experimental data published in ChEMBL document CHEMBL1961873, “Compounds: GSK PKIS; Assays: Nanosyn kinase panel” (2012).
# Tests used:
# [1] = target: Sphingosine kinase 1 (Homo sapiens) (UniProt Q9NYA1); settings: at 1 µM;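 further: mean SPHK1 inhibition value reported from the GSK PKIS kinase panel screen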
# [2] = target: T1, Sphingosine kinase 2 (Homo sapiens) (UniProt Q9NRA0); settings: at 0.1 µM
# T1 sequence (whole entry): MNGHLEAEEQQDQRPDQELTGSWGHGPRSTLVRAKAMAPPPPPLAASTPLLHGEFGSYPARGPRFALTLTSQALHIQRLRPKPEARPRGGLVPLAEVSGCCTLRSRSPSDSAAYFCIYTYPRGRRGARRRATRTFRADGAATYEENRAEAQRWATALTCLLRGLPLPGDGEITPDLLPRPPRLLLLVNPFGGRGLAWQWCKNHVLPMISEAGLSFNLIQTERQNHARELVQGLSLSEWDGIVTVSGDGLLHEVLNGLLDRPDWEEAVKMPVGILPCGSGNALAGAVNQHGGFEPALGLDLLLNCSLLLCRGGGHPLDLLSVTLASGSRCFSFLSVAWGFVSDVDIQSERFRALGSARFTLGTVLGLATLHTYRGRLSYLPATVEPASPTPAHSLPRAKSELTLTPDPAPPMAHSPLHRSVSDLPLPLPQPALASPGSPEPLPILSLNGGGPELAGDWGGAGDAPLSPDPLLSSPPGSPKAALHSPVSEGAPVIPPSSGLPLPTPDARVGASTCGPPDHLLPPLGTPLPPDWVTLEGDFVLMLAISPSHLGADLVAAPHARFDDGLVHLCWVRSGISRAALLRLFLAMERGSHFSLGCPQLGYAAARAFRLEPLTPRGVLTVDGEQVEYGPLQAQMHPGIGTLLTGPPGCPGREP
# [3] = target: T1, Sphingosine kinase 2 (Homo sapiens); settings: at 1 µM
# [4] = target: Casein kinase II subunit alpha (Homo sapiens) (UniProt P68400); settings: at 0.1 µM
# Casein kinase II subunit alpha (Homo sapiens), sequence (P68400 whole entry, looked up): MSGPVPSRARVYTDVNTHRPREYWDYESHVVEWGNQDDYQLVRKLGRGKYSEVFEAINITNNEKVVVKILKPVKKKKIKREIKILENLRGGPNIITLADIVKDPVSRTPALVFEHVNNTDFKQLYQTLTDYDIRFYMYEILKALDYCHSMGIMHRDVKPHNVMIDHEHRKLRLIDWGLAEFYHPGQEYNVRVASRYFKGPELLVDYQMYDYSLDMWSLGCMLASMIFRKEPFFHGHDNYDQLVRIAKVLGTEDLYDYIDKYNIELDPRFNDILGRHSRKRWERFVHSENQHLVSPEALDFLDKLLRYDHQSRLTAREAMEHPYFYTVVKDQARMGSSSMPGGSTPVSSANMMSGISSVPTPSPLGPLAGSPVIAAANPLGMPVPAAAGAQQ
# [5] = target: Casein kinase II subunit alpha (Homo sapiens) (UniProt P68400); settings: at 1 µM
# [6] = target: T2, Inhibitor of nuclear factor kappa-B kinase subunit alpha (Homo sapiens) (UniProt O15111); settings: at 0.1 µM
# T2 sequence (whole entry): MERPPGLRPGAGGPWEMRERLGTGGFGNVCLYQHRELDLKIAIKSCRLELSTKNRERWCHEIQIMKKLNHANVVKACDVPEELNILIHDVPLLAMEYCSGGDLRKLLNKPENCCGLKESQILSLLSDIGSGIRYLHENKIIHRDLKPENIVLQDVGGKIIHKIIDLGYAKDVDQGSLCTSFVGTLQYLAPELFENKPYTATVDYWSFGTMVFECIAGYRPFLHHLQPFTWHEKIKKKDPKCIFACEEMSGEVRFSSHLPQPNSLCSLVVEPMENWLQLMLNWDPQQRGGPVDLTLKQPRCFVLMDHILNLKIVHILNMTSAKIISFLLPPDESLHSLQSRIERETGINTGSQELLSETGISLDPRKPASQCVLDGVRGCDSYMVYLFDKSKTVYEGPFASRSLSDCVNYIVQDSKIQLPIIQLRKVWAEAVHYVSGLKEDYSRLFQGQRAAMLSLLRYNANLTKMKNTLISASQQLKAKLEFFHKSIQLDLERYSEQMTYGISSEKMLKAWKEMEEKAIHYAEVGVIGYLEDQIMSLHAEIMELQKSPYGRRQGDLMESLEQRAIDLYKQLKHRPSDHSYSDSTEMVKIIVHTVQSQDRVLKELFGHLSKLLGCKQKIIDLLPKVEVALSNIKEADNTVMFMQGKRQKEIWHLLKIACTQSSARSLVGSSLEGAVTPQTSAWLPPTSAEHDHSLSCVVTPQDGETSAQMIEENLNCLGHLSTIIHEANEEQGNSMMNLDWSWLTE
# [7] = target: T2, Inhibitor of nuclear factor kappa-B kinase subunit alpha (Homo sapiens); settings: at 1 µM
# [8] = target: T3, Inhibitor of nuclear factor kappa-B kinase subunit beta (Homo sapiens) (UniProt O14920); settings: at 0.1 µM
# T3 sequence (whole entry): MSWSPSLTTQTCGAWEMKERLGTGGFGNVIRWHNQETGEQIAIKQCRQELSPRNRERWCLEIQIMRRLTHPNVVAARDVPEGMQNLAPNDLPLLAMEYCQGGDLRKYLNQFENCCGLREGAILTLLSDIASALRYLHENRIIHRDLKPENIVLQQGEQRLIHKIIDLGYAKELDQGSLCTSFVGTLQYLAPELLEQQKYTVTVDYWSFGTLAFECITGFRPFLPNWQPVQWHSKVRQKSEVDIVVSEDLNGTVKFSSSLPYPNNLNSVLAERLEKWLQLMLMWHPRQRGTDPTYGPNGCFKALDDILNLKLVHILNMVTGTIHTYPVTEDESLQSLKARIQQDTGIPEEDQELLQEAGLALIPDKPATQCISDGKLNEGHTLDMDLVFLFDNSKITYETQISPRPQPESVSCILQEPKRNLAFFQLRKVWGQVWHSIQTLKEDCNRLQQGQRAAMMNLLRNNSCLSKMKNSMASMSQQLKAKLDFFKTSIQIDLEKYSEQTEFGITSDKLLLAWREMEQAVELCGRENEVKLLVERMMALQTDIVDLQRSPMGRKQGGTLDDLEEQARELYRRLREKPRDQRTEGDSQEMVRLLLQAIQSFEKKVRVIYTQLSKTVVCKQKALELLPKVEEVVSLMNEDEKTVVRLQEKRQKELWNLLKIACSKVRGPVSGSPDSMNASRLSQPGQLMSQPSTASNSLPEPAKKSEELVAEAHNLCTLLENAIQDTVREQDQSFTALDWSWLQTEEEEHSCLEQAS
# [9] = target: T3, Inhibitor of nuclear factor kappa-B kinase subunit beta (Homo sapiens); settings: at 1 µM
# [10] = target: T4, Inhibitor of nuclear factor kappa-B kinase subunit epsilon (Homo sapiens) (UniProt Q14164); settings: at 0.1 µM
# T4 sequence (whole entry): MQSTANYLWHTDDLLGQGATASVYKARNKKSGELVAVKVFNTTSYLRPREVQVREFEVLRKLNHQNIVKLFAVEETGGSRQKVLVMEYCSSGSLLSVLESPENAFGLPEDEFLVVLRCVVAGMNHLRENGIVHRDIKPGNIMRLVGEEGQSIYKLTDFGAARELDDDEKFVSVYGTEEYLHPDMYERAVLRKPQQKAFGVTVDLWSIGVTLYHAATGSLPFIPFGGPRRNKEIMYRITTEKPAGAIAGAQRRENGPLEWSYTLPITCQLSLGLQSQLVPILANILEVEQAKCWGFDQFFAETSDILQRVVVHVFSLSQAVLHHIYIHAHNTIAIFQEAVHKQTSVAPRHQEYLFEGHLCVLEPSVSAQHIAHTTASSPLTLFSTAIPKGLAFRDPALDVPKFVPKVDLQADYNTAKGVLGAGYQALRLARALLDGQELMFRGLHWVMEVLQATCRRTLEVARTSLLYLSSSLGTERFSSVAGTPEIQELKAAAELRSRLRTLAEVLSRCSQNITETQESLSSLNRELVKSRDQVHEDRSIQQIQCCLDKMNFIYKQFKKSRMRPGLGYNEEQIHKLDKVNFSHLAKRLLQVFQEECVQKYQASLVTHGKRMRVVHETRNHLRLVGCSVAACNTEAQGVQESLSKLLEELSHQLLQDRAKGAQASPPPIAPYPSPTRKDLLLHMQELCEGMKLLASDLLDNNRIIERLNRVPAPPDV
# [11] = target: T4, Inhibitor of nuclear factor kappa-B kinase subunit epsilon (Homo sapiens); settings: at 1 µM
# [12] = target: T5, Serine/threonine-protein kinase Nek1 (Homo sapiens) (UniProt Q96PY6); settings: at 0.1 µM
# T5 sequence (whole entry): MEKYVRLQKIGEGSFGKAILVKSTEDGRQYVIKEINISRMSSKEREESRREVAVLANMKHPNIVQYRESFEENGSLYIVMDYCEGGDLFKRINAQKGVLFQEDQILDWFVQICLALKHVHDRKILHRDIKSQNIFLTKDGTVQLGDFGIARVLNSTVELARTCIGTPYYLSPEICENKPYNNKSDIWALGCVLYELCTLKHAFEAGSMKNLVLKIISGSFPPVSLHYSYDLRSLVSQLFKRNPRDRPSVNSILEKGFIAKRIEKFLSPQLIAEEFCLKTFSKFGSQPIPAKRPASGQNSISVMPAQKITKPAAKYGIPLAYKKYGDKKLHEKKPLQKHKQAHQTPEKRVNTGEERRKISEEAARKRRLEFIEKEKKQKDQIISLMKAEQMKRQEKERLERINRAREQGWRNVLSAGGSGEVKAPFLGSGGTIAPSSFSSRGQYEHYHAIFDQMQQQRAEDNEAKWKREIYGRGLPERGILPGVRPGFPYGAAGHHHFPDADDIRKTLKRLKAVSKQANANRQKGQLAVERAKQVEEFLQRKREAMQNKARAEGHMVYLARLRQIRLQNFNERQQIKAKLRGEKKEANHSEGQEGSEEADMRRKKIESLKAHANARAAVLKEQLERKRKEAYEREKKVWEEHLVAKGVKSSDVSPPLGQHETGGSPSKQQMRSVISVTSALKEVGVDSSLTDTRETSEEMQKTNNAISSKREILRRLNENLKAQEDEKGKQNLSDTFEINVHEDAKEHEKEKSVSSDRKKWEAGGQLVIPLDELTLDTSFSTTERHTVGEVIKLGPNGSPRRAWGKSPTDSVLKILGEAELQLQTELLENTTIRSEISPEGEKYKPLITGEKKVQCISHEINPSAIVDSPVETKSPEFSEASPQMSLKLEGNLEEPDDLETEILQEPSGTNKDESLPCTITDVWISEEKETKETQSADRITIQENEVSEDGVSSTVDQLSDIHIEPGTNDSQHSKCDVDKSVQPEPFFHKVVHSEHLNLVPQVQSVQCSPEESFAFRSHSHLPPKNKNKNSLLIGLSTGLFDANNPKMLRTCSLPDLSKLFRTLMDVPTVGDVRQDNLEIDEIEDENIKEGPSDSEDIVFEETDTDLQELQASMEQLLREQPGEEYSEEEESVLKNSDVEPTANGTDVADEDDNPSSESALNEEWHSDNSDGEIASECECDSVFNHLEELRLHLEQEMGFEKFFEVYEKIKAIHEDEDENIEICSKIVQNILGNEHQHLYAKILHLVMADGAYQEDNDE
# [13] = target: T5, Serine/threonine-protein kinase Nek1 (Homo sapiens); settings: at 1 µM
# [14] = target: T6, Serine/threonine-protein kinase Nek2 (Homo sapiens) (UniProt P51955); settings: at 0.1 µM
# T6 sequence (whole entry): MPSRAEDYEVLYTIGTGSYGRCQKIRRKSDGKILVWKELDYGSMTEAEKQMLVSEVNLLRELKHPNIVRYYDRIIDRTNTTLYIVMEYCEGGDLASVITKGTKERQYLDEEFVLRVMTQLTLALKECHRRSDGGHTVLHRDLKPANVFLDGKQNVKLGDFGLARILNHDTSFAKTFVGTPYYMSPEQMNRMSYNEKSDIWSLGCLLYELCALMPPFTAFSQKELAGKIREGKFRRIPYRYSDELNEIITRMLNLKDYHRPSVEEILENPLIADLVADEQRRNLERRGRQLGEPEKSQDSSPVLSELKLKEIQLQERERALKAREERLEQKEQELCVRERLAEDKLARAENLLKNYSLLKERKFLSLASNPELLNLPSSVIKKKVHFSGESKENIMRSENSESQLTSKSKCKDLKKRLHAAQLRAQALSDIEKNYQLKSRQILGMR
# [15] = target: T6, Serine/threonine-protein kinase Nek2 (Homo sapiens); settings: at 1 µM
# [16] = target: Serine/threonine-protein kinase Nek6 (Homo sapiens) (UniProt Q9HC98); settings: at 0.1 µM
# Serine/threonine-protein kinase Nek6 (Homo sapiens), sequence (Q9HC98 whole entry): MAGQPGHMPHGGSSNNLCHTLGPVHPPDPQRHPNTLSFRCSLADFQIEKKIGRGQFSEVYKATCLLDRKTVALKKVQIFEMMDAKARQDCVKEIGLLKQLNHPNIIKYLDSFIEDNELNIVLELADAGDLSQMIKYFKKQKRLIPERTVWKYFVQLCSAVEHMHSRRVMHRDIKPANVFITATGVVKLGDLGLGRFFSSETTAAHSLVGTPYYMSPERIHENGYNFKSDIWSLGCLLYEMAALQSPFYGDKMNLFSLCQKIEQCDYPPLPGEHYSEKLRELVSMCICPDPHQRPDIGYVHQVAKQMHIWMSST
# [17] = target: Serine/threonine-protein kinase Nek6 (Homo sapiens) (UniProt Q9HC98); settings: at 1 µM
# [18] = target: Serine/threonine-protein kinase Nek7 (Homo sapiens) (UniProt Q8TDX7); settings: at 0.1 µM
# Serine/threonine-protein kinase Nek7 (Homo sapiens), sequence (Q8TDX7 whole entry, looked up): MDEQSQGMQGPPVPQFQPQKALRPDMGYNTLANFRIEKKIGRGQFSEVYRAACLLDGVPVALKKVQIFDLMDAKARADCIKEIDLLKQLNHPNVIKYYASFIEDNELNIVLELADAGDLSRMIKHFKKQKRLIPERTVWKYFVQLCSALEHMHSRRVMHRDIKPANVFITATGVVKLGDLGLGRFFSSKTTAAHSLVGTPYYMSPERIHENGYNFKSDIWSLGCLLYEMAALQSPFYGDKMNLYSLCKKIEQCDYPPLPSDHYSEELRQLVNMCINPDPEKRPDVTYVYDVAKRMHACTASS
# [19] = target: Serine/threonine-protein kinase Nek7 (Homo sapiens) (UniProt Q8TDX7); settings: at 1 µM
# [20] = target: T7, Serine/threonine-protein kinase Nek9 (Homo sapiens) (UniProt Q8TD19); settings: at 0.1 µM;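 further: reported value is the mean percent inhibition of NEK9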
# T7 sequence (whole entry): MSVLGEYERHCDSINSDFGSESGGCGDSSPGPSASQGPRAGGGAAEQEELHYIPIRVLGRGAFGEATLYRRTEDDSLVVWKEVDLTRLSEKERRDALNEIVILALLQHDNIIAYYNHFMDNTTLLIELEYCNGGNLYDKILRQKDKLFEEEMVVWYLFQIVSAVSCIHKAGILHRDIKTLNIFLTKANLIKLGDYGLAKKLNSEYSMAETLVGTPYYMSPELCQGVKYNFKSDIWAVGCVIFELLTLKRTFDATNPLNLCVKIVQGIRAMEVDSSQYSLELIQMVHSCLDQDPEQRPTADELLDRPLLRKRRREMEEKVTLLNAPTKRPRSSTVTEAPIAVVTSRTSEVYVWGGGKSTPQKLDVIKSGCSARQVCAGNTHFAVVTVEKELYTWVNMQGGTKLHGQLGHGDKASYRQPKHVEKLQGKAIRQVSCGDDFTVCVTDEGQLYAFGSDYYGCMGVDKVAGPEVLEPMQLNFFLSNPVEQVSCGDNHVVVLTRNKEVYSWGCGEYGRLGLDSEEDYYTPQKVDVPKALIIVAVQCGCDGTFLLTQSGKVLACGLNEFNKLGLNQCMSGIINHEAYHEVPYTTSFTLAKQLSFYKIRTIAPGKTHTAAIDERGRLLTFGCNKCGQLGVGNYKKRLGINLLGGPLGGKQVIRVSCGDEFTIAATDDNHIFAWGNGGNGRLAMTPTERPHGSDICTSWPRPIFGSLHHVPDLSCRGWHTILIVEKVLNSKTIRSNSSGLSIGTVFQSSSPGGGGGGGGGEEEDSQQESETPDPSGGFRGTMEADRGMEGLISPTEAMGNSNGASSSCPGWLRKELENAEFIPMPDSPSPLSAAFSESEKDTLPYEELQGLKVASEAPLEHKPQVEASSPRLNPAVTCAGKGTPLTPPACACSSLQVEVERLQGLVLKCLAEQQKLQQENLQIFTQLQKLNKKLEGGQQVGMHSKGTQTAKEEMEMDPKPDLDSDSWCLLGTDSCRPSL
# Sphingosine kinase 1 (Homo sapiens), sequence (Q9NYA1 whole entry): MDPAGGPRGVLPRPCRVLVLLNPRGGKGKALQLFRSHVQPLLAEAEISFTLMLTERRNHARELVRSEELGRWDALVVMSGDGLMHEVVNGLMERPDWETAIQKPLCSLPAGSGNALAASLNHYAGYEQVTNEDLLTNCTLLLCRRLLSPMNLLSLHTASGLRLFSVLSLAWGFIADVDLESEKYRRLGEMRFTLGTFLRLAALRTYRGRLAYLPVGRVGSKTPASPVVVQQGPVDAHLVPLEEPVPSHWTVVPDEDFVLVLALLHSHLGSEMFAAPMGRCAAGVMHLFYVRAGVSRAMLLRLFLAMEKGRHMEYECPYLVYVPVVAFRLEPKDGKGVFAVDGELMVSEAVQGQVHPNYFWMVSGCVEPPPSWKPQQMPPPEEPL
SMILES,inhibition [1],inhibition [2],inhibition [3],inhibition [4],inhibition [5],inhibition [6],inhibition [7],inhibition [8],inhibition [9],inhibition [10],inhibition [11],inhibition [12],inhibition [13],inhibition [14],inhibition [15],inhibition [16],inhibition [17],inhibition [18],inhibition [19],inhibition [20]
CC(=O)Nc1cccc(C#Cc2cncnc2Nc2ccc(OCc3cccc(F)c3)c(Cl)c2)n1,0.51%,1.73%,-0.13%,2.14%,9.24%,2.26%,-1.99%,-3.08%,2.94%,2.95%,1.53%,-2.25%,1.58%,-2.96%,-1.9%,1.43%,4.26%,-4.17%,-3.8%,0.45%
COc1ccc(COc2ccc(Cc3cnc(N)nc3N)cc2OC)cc1,-2.38%,0.09%,-0.88%,-2.39%,-8.59%,2.25%,-7.71%,-1.1%,-1.34%,-1.79%,-2.21%,1.41%,1.56%,-0.14%,-1.4%,-0.54%,-3.71%,2.81%,1.75%,0.22%
